# According to PubChem BioAssay:
# Columns and labels:
# [1] = NFkB reporter suppression in cystic fibrosis bronchial cells – cell-based, uHTS hits, panel, cytotoxicity readout, dose response (AID 624344); conditions: CF bronchial epithelial cells, PAF-induced NFkB reporter inhibition, with PAF, run 1; at 79 µM (top of the series) unless noted
# [2] = as above; conditions: CF bronchial epithelial cells, PAF-induced NFkB reporter inhibition, with PAF, run 2; at 79 µM (top of the series) unless noted
# PEG-3 [3] = molecular target: PEG-3 (UniProt Q6IN02); assay: inhibition of PEG-3 promoter-driven reporter – cell-based, HeLa, luciferase, CREF/GAPDH counter-screen panel, dose response (AID 624167); conditions: CREF/GAPDH counter-screens; HeLa PEG-Prom luciferase reporter, overnight, run 1, dose range 1, at 100 µM (top of the series) unless noted
# Sequence of PEG-3 (Q6IN02 whole entry, looked up): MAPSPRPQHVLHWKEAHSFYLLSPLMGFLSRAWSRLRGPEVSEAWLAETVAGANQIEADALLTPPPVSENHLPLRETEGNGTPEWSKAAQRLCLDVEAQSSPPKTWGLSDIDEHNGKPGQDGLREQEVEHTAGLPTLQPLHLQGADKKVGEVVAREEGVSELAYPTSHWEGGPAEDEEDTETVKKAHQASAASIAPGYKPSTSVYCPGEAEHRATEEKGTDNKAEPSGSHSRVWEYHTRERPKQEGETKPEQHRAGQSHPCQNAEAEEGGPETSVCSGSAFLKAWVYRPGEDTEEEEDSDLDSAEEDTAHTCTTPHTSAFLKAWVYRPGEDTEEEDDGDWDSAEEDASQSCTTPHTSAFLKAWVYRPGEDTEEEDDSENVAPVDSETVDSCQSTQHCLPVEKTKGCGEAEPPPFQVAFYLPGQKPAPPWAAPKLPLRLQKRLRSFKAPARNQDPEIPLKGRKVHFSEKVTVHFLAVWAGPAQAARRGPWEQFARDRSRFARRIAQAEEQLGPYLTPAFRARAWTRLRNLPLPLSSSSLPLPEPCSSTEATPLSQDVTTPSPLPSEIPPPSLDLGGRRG
# PEG-3 [4] = molecular target: PEG-3 (UniProt Q6IN02); assay: as above; conditions: CREF/GAPDH counter-screens; HeLa PEG-Prom luciferase reporter, overnight, run 2, dose range 1, at 100 µM (top of the series) unless noted
# [5] = molecular target: Tumor necrosis factor receptor superfamily member 10B (Homo sapiens) (UniProt O14763); assay: viability loss of caspase-8 NB7 cells with TRAIL – with/without TRAIL, luminescence panel, confirmation (AID 651596); conditions: NB7 neuroblastoma + caspase-8, TRAIL sensitization, NB7 Caspase-8, with TRAIL, mean of runs, at 10 µM, stronger effect = higher value
# Sequence of Tumor necrosis factor receptor superfamily member 10B (Homo sapiens) (O14763 whole entry, looked up): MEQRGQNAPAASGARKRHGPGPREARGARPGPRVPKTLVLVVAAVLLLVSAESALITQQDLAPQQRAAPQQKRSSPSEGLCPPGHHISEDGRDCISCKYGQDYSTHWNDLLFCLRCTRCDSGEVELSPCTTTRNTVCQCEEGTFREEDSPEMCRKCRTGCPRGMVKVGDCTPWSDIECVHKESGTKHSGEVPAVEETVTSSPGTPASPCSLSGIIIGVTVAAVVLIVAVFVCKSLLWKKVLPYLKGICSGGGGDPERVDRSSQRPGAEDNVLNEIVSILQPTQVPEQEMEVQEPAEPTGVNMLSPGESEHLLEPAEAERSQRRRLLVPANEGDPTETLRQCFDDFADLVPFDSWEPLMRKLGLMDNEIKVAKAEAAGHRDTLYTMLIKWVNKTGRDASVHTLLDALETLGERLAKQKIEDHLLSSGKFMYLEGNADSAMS
# [6] = as above; conditions: NB7 neuroblastoma + caspase-8, without TRAIL, NB7 Caspase-8, without TRAIL, mean of runs, at 10 µM
smiles,measurement,setting,value
Cc1ccc(NC(=O)CSc2ncnc3ccccc23)cc1S(=O)(=O)N1CCOCC1,inhibition,[1],110%
same,inhibition,[2],98.4%
Cc1cc2sc3ccc(C#CC4(O)CCCCC4)cc3c(=O)c2cc1C,inhibition,PEG-3 [3],84.2%
same,inhibition,PEG-3 [4],93.8%
same,activity,[5],91.2%
same,activity,[6],90.1%
Cc1noc(-c2ccc(Cl)cc2)c1C(=O)O/N=C(\N)c1ccc(C(C)(C)C)cc1,inhibition,PEG-3 [3],99.2%
same,inhibition,PEG-3 [4],101%
same,activity,[5],99.3%
same,activity,[6],97.5%
COc1ccc(-n2nc(C(=O)NCC(=O)Nc3cc(OC)c(OC)c(OC)c3)c3ccccc3c2=O)cc1Cl,inhibition,[1],96.2%
same,inhibition,[2],95.1%
CN(c1cccc(Cl)c1)S(=O)(=O)c1cccc(C(=O)Nc2nc3ccccc3[nH]2)c1,inhibition,[1],102%
same,inhibition,[2],99.5%
CCCc1nc(Cl)c(C#N)c2c1CCCC2,inhibition,[1],97.8%
same,inhibition,[2],98.1%
COCCCN=C1NN=C(c2cc(C)n(Cc3ccccc3Cl)c2C)CS1,inhibition,[1],88.6%
same,inhibition,[2],106%
CCCNC(=O)COC(=O)c1ccccc1C(=O)c1ccc(Cl)c([N+](=O)[O-])c1,inhibition,[1],96.2%
same,inhibition,[2],99.9%
Cc1cc(C)c2nc(C(F)(F)F)c(C#N)c(N)c2c1,inhibition,[1],97.7%
same,inhibition,[2],90.1%
C=CCN1c2ccccc2[C@]23C[C@@H](C(=O)OC)N(C(=O)c4ccc(Br)cc4)C2=NC(C(=O)OC)=C(C(=O)OC)[C@H]13,inhibition,[1],115%
same,inhibition,[2],101%
Cc1cccc(NC(=O)Nc2ccc(C#N)cc2)n1,inhibition,[1],103%
same,inhibition,[2],113%
O=C(COC(=O)c1ccc2[nH]c3c(c2c1)CCCC3)Nc1ccccc1Cl,inhibition,[1],65.7%
same,inhibition,[2],69.7%
CNC(=O)COC(=O)c1ccccc1C(=O)c1ccc(Cl)c([N+](=O)[O-])c1,inhibition,[1],103%
same,inhibition,[2],102%
CCN(c1ccc(OC)cc1)c1ncnc2nc[nH]c12,inhibition,[1],108%
same,inhibition,[2],98%
O=Nc1c(O)n(Cc2c(Cl)cccc2Cl)c2ccccc12,inhibition,[1],103%
same,inhibition,[2],115%
c1ccc2c(-c3cncc4ccccc34)cncc2c1,inhibition,[1],110%
same,inhibition,[2],99.8%
Cc1ccc(CNc2ncnc(N)c2[N+](=O)[O-])cc1,inhibition,[1],87.7%
same,inhibition,[2],80.8%
Oc1ccc(Br)cc1-c1nc2cnccn2c1NC1CCCC1,inhibition,[1],101%
same,inhibition,[2],97.8%
O=[N+]([O-])c1ccc(Oc2ccc(F)cc2)c2ccncc12,inhibition,[1],99.2%
same,inhibition,[2],97.3%
CC(=C/c1ccccc1)/C=N/n1c(-c2ccncc2)n[nH]c1=S,inhibition,[1],110%
same,inhibition,[2],103%
C[C@@H]1CN([C@H](C)CO)C(=O)c2cc(NC(=O)Nc3ccc(C(F)(F)F)cc3)ccc2O[C@H]1CN(C)S(=O)(=O)c1ccccc1,inhibition,[1],92%
same,inhibition,[2],110%
CN(CCC#N)C(=O)COC(=O)c1ccccc1C(=O)c1ccc(Cl)c([N+](=O)[O-])c1,inhibition,[1],96.7%
same,inhibition,[2],105%
c1cncc(-c2ccc3ncnc(NCc4ccc5c(c4)OCO5)c3c2)c1,inhibition,[1],112%
same,inhibition,[2],101%
CN(C)C=Nc1c(C(=O)c2ccccc2)sc2nccc(N(C)C)c12,inhibition,[1],100%
same,inhibition,[2],105%
COc1ccc(N=Cc2cc3c(cc2O)OC(N)=C(C#N)C3c2ccccc2)cc1 (stereo not given),inhibition,[1],76.8%
same,inhibition,[2],47.7%
CCCCNc1c(-c2cccc(-c3ccc(OC)cc3)c2)nc2ccc(C)cn12,inhibition,[1],98.7%
same,inhibition,[2],107%
Cc1nn(-c2ccccn2)c2c1-c1nc(N)ncc1CC2,inhibition,[1],98.6%
same,inhibition,[2],102%
CCOc1ccc(-n2cc(-c3ccccc3)c3c(N4CCOCC4)ncnc32)cc1,inhibition,[1],112%
same,inhibition,[2],102%
Cc1nn(-c2cccc(Cl)c2)c2nc(C(F)(F)F)[nH]c(=O)c12,inhibition,[1],96%
same,inhibition,[2],79.8%
NC(=S)N1OC[C@@H]2COc3ccc4ccccc4c3[C@@H]21,inhibition,[1],114%
same,inhibition,[2],105%
CCN1CCN(Cc2ccc(NC(=O)c3ccc(C)c(NC(=O)c4ccno4)c3)cc2C(F)(F)F)CC1,inhibition,[1],105%
same,inhibition,[2],83.4%
COc1ccc(-c2cc(=O)oc3cc(O)ccc23)cc1,inhibition,[1],105%
same,inhibition,[2],103%
COc1ccccc1NC(=O)c1cc2c(CO)cnc(C)c2oc1=Nc1ccc(OC)c(OC)c1,inhibition,[1],73.4%
same,inhibition,[2],93.8%
C=Cc1ccc(CC2(C)C(=O)Nc3ccc(-c4cccnc4)cc32)cc1 (stereo not given),inhibition,[1],113%
same,inhibition,[2],102%
COc1ccc2cc3c(N)nn(C(=O)c4ccc(F)cc4)c3nc2c1,inhibition,[1],90%
same,inhibition,[2],96.1%
O=C(c1ccc(O)c(Br)c1)c1cc(Br)ccc1O,inhibition,[1],105%
same,inhibition,[2],109%
COc1cc(-c2cnc3c(NC=O)cc(-c4ccc(C)cc4)cn23)cc(OC)c1OC,inhibition,[1],70.3%
same,inhibition,[2],70.5%
COc1ccc(-c2cc(=O)oc3cc(OC(=O)C4CCCCC4)c(Cl)cc23)cc1,inhibition,[1],117%
same,inhibition,[2],102%
CC(=O)c1ccc(-n2c(C)c(C(C)=O)c3cc(O)ccc32)cc1,inhibition,[1],56.2%
same,inhibition,[2],74.6%
CC(C)c1nc(Cl)c(C#N)c2c1CCCC2,inhibition,[1],96.5%
same,inhibition,[2],112%
CCc1ccccc1NC(=O)CN(C)C(=O)Cn1ncc(Cl)c(Cl)c1=O,inhibition,[1],102%
same,inhibition,[2],101%
Cc1ccc(-c2n[nH]c(=S)n2/N=C/c2ccncc2)cc1,inhibition,[1],111%
same,inhibition,[2],96%
O=[N+]([O-])c1cc([N+](=O)[O-])c2oc(-c3ccccc3)c(Br)c2c1O,inhibition,[1],112%
same,inhibition,[2],107%
O=C(Nc1ccc(Oc2ccc(NC(=O)Nc3ccc([N+](=O)[O-])cc3)cc2)cc1)Nc1ccc([N+](=O)[O-])cc1,inhibition,[1],101%
same,inhibition,[2],114%
O=C(Nc1ccc(N2CCN(C(=O)c3ccccc3F)CC2)cc1)c1cncc(Br)c1,inhibition,[1],112%
same,inhibition,[2],99.6%
O=C(CN1C(=O)CCC1=O)Nc1nc(-c2nc3ccccc3s2)cs1,inhibition,[1],84.7%
same,inhibition,[2],85.9%
CCCCCOC(=O)c1[nH]c2c(c1C)C(=O)CC(c1ccco1)C2 (stereo not given),inhibition,[1],75%
same,inhibition,[2],62.8%
CCOC(=O)C1=C(C)Nc2ccccc2N=C1NC(=O)c1oc2ccccc2c1COC,inhibition,[1],90.5%
same,inhibition,[2],101%
CCN1CCN(Cc2ccc(NC(=O)c3ccc(C)c(NC(=O)c4cc(-c5ccc(Br)cc5)n[nH]4)c3)cc2C(F)(F)F)CC1,inhibition,[1],102%
same,inhibition,[2],112%
Cc1ccc(S(=O)(=O)Nc2cccc3ncccc23)s1,inhibition,[1],107%
same,inhibition,[2],97%
Clc1ccc(CSc2nnc(-c3ccncc3)o2)cc1,inhibition,[1],102%
same,inhibition,[2],83.7%
Cc1ccc(CSc2nccc(-c3c(C)nc4ccccn34)n2)cc1,inhibition,[1],101%
same,inhibition,[2],102%
COc1ccc(-n2ncc3c(N4CCN(Cc5ccccc5)CC4)ncnc32)cc1,inhibition,[1],113%
same,inhibition,[2],102%
Cc1ccc(-c2cc(C(=O)N/N=C/c3c(C)nn(-c4ccccc4)c3C)[nH]n2)cc1,inhibition,[1],62.7%
same,inhibition,[2],88.3%
O=C1NC(c2cccc3ccccc23)Nc2ccc(Cl)cc21 (stereo not given),inhibition,[1],61.5%
same,inhibition,[2],99.9%
O=C1NC(=S)N/C1=C\c1cccnc1,inhibition,[1],99.3%
same,inhibition,[2],99.2%
Nc1nc(N)nc(-c2ccc(Cl)c(Cl)c2)n1,inhibition,[1],116%
same,inhibition,[2],101%
O=C(NCCCSc1ccccc1)c1cc(Cl)ccc1O,inhibition,[1],106%
same,inhibition,[2],117%
COc1cccc(-c2cnc3c(NC=O)cc(-c4ccc(OC)cc4OC)cn23)c1,inhibition,[1],98.2%
same,inhibition,[2],86.1%
CCCCCCc1cc2cc(C(=O)Nc3ccccc3OC)c(=O)oc2cc1O,inhibition,[1],2.45%
same,inhibition,[2],66.2%
COc1ccc(-c2cnc3c(NC=O)cc(-c4ccccc4OC)cn23)cc1OC,inhibition,[1],93.5%
same,inhibition,[2],102%
CN(C)CCCN(C(=O)CCS(=O)(=O)c1ccccc1)c1nc2cc3c(cc2s1)OCO3,inhibition,[1],88.7%
same,inhibition,[2],73%
O=[N+]([O-])C1C(c2ccccc2)C12c1ccccc1-c1ccccc12 (stereo not given),inhibition,[1],99.1%
same,inhibition,[2],106%
Cc1ccc2[nH]cc(C(=O)CCl)c2c1,inhibition,[1],60.6%
same,inhibition,[2],72%
Cc1ccc(C(C(=O)NCc2ccccc2)N(Cc2cccs2)C(=O)c2ccc3c(c2)OCCO3)cc1 (stereo not given),inhibition,[1],106%
same,inhibition,[2],98.3%
Cc1cc2cc(CCNC(=O)C(=O)c3c[nH]c4ccccc34)c(=O)[nH]c2cc1C,inhibition,[1],94.2%
same,inhibition,[2],95.5%
COc1ccc2[nH]c(=O)c3c(c2c1)OC(C)(C)C=C3,inhibition,[1],105%
same,inhibition,[2],117%
c1nc(N2CCOCC2)c2c3c(sc2n1)CCCC3,inhibition,[1],98.5%
same,inhibition,[2],107%
Nc1ncnc2c1c(-c1ccc(Oc3ccccc3)cc1)cn2C1CCCC1,inhibition,[1],114%
same,inhibition,[2],94.1%
O=S(=O)(CC(CN1CCCC1)N1CCCC1)c1ccc2ccccc2c1 (stereo not given),inhibition,[1],96.4%
same,inhibition,[2],92.7%
C=CC(=O)Nc1cccc(Oc2ncnc3[nH]cc(-c4cnc5ccccc5c4)c23)c1,inhibition,[1],102%
same,inhibition,[2],109%
CS(=O)(=O)Nc1ccc(-c2cnc3cccnn23)cc1,inhibition,[1],95.8%
same,inhibition,[2],102%
CCN1CCN(Cc2ccc(NC(=O)c3ccc(C)c(NC(=O)c4csc(-c5ccncc5)n4)c3)cc2C(F)(F)F)CC1,inhibition,[1],107%
same,inhibition,[2],101%
COc1ccc(COC(=O)C2=C(C)NC(=O)NC2c2ccc(F)cc2)cc1 (stereo not given),inhibition,[1],90.1%
same,inhibition,[2],105%
CC(NC(=O)OCc1ccccc1)C(=O)Oc1cc2oc(=O)cc(-c3ccccc3)c2cc1Cl (stereo not given),inhibition,[1],103%
same,inhibition,[2],103%
CCOc1ccccc1N1CCN(C(=O)c2cc(-c3cc(OC)ccc3OC)nc3ccccc23)CC1,inhibition,[1],107%
same,inhibition,[2],104%
CC(C)(C)OC(=O)NCCCCCNC(=O)c1nc[nH]c1C(=O)NCC(=O)OCc1ccccc1,inhibition,[1],111%
same,inhibition,[2],101%
CCc1cc2c(Sc3nc4ccccc4s3)ncnc2s1,inhibition,[1],114%
same,inhibition,[2],98.3%
COc1cc(O)c(CC=C(C)C)c(O)c1C(=O)CCc1ccc(O)cc1,inhibition,[1],112%
same,inhibition,[2],104%
O=C(Nc1ccccc1)Nc1ncc([N+](=O)[O-])s1,inhibition,[1],108%
same,inhibition,[2],96.7%
C=C1C(=O)[C@]23C[C@H]1CCC2[C@]1(C)C(=O)CC[C@@](C)(C(=O)O)C1C[C@@H]3O (stereo not given in full),inhibition,[1],98.9%
same,inhibition,[2],89.8%
c1cc(-c2nnc3sc(C4CCCCC4)nn23)ccn1,inhibition,[1],102%
same,inhibition,[2],109%
c1cc(-c2cnc3cccnn23)c2cccnc2c1,inhibition,[1],114%
same,inhibition,[2],105%
Cc1ccccc1C(=O)N1CCN(c2ccc(NC(=O)CSc3ccc(Cl)cc3)cc2)CC1,inhibition,[1],77.6%
same,inhibition,[2],71.9%
O=C1/C(=C/c2cccnc2)CCc2c1[nH]c1ccccc21,inhibition,[1],103%
same,inhibition,[2],109%
CN(C)c1ccc(-c2nn3c(-c4ccccc4Cl)nnc3s2)cc1,inhibition,[1],102%
same,inhibition,[2],65.9%
Cc1ccc(CNc2ncnc3ccc(-c4ccoc4C)cc23)o1,inhibition,[1],103%
same,inhibition,[2],89.6%
C[C@@H]1CC=C[C@H]2[C@H]1C(=O)N(Cc1ccccc1)[C@H]2c1ccc2ccccc2c1Br,inhibition,[1],110%
same,inhibition,[2],93.6%
